Screening data: PubChem BioAssay, National Center for Advancing Translational Sciences (NCATS)
TGFb SMAD3 inh: blocks TGF-b signaling; Potency, µM (top dose mostly 46.1 µM), for the others: at the highest dose activity, negative = inhibition, actives largely listed as inhibitors; HepG2 CAGA-GFP TGF-b/SMAD3 reporter, GFP fluorescence, 18 h; TGF-beta stimulated, 500 pg/mL final; AID 588855; 410,000 tested, 1.2% active; further: potency means the concentration at half of the fitted maximal effect; on the % scale 0 is the no-effect control and ±100 the full control effect; nearly all actives have a fitted effect of over 65% in size
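GFP signal (ex488/em500-530) from TGF-beta-stimulated HEPG2 CAGA-GFP cells, 500 pg/mL final, 18 h at 37 degrees C in DMEM plus 1% FBS, normalized to unstimulated and DMSO-stimulated controls.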
HepG2 viability: counter-screen for TGF-b inhibitors: cytotoxicity in HepG2 cells; 410,000 tested, 0.76% active; HepG2 CAGA-GFP viability, ATP luminescence, 18 h; AID 588856; Potency, µM (top dose mostly 46.1 µM), for inactives: at the highest dose activity change, negative = cytotoxicity, actives largely listed as cytotoxic; further: potency means the concentration at half of the fitted maximal effect
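HepG2 CAGA-GFP cells (1000/well, DMEM with 1% FBS) received compound, then TGF-beta at 500 pg/mL final, and were incubated 18 hours at 37 degrees C. Viability was read by CellTiter-Glo luminescence. Media-only wells were set as complete cell-killing and DMSO as no toxicity.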
TDP1 cell noCPT: qHTS for Inhibitors of human tyrosyl-DNA phosphodiesterase 1 (TDP1): qHTS in cells in absence of CPT; DT40 Tdp1-/- hTDP1 cells, no CPT, ATP luminescence, 48 h; 420,000 tested, 15% active; Potency, µM (doses to about 46.2 µM), inactives show at the highest dose activity change, negative = growth inhibition, most hits filed as inhibitors; further: potency means the concentration at half of the fitted maximal effect; on the % scale 0 is the no-effect control and ±100 the full control effect; nearly all actives have a fitted effect of over 55% in size
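Luminescent ATP content (CellTiter-Glo) served as the growth readout. Knockout chicken DT40 cells expressing human TDP1 were exposed to compounds without camptothecin for a minimum 48 hr at 37 °C.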
TDP1 cell CPT: growth inhibition of DT40 Tdp1-/-;hTDP1 cells with camptothecin (screen for TDP1 inhibitors); chicken DT40 Tdp1-/-;hTDP1 cells + 20 nM CPT, ATP luminescence, 48 h; Potency, µM (highest dose often 46.2 µM), inactives show top-dose activity change, negative = growth inhibition, usual class: inhibitors; 420,000 tested, 12% active; AID 686979; further: potency means the concentration at half of the fitted maximal effect; on the % scale 0 is the no-effect control and ±100 the full control effect; nearly all actives have a fitted effect of over 55% in size
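Chicken DT40 Tdp1-/- cells stably complemented with human TDP1 were seeded at 400 cells/well in medium containing 20 nM camptothecin, exposed to pin-transferred compounds, and grown at 37 °C for at least 48 hr. Viability was read as ATP luminescence.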
IL1B secr inh: inflammasome signaling inhibition, IL-1 beta readout | THP-1 LPS/ATP IL-1B secretion, AlphaLISA, 16 h; stronger effect = lower value | activity change, % at 57.5 µM | 360,000 tested, 4.7% active | AID 743279; in the data active means activity change below about -50%; inconclusive means mostly about -30% to -49%; further: on the % scale 0 is the no-effect control and ±100 the full control effect
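Secreted IL-1B measured by AlphaLISA bead assay after 16 h compound exposure of THP-1 cells; compounds (final up to 57.5 uM) added 1 h before LPS (250 ng/mL) and ATP (1.25 mM) stimulation; lower signal means less secretion.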
TDP1 block: inhibitors of human tyrosyl-DNA phosphodiesterase TDP1; Q9NUW8; Potency, µM (doses to about 130 µM), without a hit: top-dose activity change, negative = inhibition, hits mostly inhibitors; recombinant TDP1, AlphaScreen DNA substrate cleavage; 350,000 tested, 0.28% active; AID 485290; further: potency means the concentration at half of the fitted maximal effect; on the % scale 0 is the no-effect control and ±100 the full control effect; nearly all actives have a fitted effect of over 40% in size
Target sequence (Q9NUW8 whole entry, looked up): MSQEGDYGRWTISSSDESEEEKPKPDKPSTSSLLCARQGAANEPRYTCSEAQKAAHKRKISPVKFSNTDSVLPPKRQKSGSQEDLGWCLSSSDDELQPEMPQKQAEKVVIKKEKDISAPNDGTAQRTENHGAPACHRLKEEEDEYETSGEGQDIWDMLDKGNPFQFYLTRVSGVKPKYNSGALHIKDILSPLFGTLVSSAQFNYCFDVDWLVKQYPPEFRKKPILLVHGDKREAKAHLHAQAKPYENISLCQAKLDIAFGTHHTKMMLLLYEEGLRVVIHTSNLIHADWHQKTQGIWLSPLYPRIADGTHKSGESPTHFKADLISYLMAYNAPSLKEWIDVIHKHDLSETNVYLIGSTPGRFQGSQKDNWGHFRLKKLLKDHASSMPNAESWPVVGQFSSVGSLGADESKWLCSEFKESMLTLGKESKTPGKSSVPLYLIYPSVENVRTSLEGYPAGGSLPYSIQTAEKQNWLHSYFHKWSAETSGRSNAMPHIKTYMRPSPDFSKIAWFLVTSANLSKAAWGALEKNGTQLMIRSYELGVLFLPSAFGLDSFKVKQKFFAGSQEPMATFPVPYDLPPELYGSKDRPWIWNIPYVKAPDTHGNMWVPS
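Compounds were preincubated with Tdp1 (1 nM final) for 15 min at room temperature before substrate (15 nM final) started a 5 min reaction; beads (10 ug/ml final) were then added for 10 min before AlphaScreen detection.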
Active calls of the source: *; i = inactive; ? = inconclusive; nt = no result given; ! = not confirmed by another sample; [ ] = another dose, or the depositor's remark. In the library only some 18% were active in any assay of this set; here they are far more common. Unless noted, the call rests on the fitted dose curve; in most records, active means well fitted curve in the direction sought with a large enough effect; inconclusive means small, poorly fitted or top-dose-only effect, or another doubt; inactive means no such curve, though single readings can be large; an effect the other way counts as inactive or inconclusive.

SMILES | TGFb SMAD3 inh | HepG2 viability | TDP1 cell noCPT | TDP1 cell CPT | IL1B secr inh | TDP1 block
COC(=O)c1cc(OC)c(OC)cc1NC(=O)Nc1ccccc1OC | 0% | -7% | 3% | -15% | -14 | 3%
CN(C)CCCN(C(=O)c1ccco1)c1nc2ccc(F)cc2s1 | 2% | -5% | ? | -19% | -8 | 2%
CCCCCCn1c(=O)n2n(c1=O)[C@@H]1CN(S(=O)(=O)c3ccc(C)cc3)C[C@]1(O)[C@@H](OC(=O)NCc1ccc(OC)c(OC)c1)C2 | ? | -25% | ? | ? | ? | nt
C#CCOCCOCCOCCNc1nc(N2CCOCC2)nc(N2CCN(C(=O)[C@H](CCCCN)n3cc(CCCC)nn3)CC2)n1 | 5% | 2% | 1.3µM* | 0.21µM* | 12 | nt
O=C(NC1CC1)c1ccc2c(Cl)c3c(nc2c1)CCCC3 | ? | -18% | ? | ? | -29 | 0%
O=C(COC(=O)CNC(=O)c1ccccc1)NC(=O)NC1CCCCC1 | 19% | 1% | -4% | 2% | -20 | 0%
COc1ccc(NC(=O)c2cc(-c3cc(Cl)ccc3OC)n[nH]2)cc1OC | 11% | -42% | ? | 21µM* | -65* | nt
CC(C)OC(=O)CSc1nc2ncc(Cl)cc2[nH]1 | 2% | -10% | -3% | -14% | ? | 4%
CCCCNC(=O)C1(C)CCN1C(=O)c1ccc2sccc2c1 (configuration not stated) | -3% | -14% | ? | ? | -13 | nt
CC(c1ccccc1)N1CCN(C(=O)CCl)CC1 (configuration not stated) | ? | -27% | 18µM* | 12µM* | -79* | 7%
O=C(NCc1ccccc1)c1cc(C2COCCN2S(=O)(=O)c2cccs2)on1 (configuration not stated) | -1% | 9% | -10% | -1% | 10 | nt
COC(=O)c1ccc(C(/C=C/[C@@H](C)C(=O)N(C)Cc2ccccc2)NC(=O)OCc2ccccc2)cc1 (some centres not stated) | nt | nt | nt | nt | nt | 4%
COc1ccc2oc(C(=O)Nc3nc(-c4ccccn4)cs3)c(C)c2c1 | -14% | -3% | 5.8µM* | 5.8µM* | 28 | 5%
COc1ccc2c(c1)c(CC(=O)Nc1cc(C)c(OC)c(C)c1)c(C)n2C(=O)c1ccc(Cl)cc1 | -1% | -2% | ? | ? | nt | -3%
CC(C)c1nn2c(=O)cc(COC(=O)c3ccccc3NC(=O)c3cccc(Cl)c3)nc2s1 | 1% | 2% | 18µM* | 16µM* | nt | -1%
CC(Oc1ccccc1)C(=O)Nc1ccccc1C(=O)OCc1cc(=O)n2nc(C3CC3)sc2n1 (configuration not stated) | 21% | -2% | 7.3µM* | 3.7µM* | nt | 1%
COc1ccccc1CCCNC(=O)C1CCC(=O)N(CCc2cccc(F)c2)C1 (configuration not stated) | -8% | 1% | 18µM* | ? | 11 | 4%
O=C(c1ccc(S(=O)(=O)N2CCCCC2)cc1)N1CCN=C1SCc1cccnc1 | -2% | 8% | ? | 16µM* | 1 | -2%
Nc1cccc(S(=O)(=O)O)c1 | nt | nt | nt | nt | nt | 15%
Cc1ccc(-n2c(O)c(C=Nc3ccc4c(c3)OCO4)c3ccccc3c2=O)cc1C | 14% | -6% | ? | 7.3µM* | 25 | 4%
Clc1ccc(N=c2ssnc2Cl)nc1 | 19% | 4% | 2.6µM* | 3.3µM* | -14 | 3%
CC(C)=CCC/C(C)=C/C=C/C(C)=C/C=C/C(C)=C/C=C/C=C(C)/C=C/C=C(C)/C=C/C=C(\C)CCC=C(C)C | nt | nt | ? | ? | nt | 2%
Clc1ccc(CNc2ccc3nnc(-c4ccccc4)n3n2)cc1 | -14% | -38% | 4.1µM* | 2.1µM* | -7 | -3%
O=C(CN1CCC(NC(=O)c2ccco2)CC1)Nc1ccccc1C(F)(F)F | 22% | 3% | ? | -28% | 12 | nt
CCOC(=O)c1ccc(Nc2ccc(C(C)=O)cc2)cc1 | -30% | -23% | ? | ? | 0 | nt
SMILES | TGFb SMAD3 inh | HepG2 viability | TDP1 cell noCPT | TDP1 cell CPT | IL1B secr inh | TDP1 block
COc1ccccc1C1CN(Cc2c(C)nc3sccn23)Cc2ccccc2O1 (configuration not stated) | nt | nt | -20% | 7%[9.04 µM] | nt | nt
Cn1cc(/C=N/n2cnc3sc4c(c3c2=O)CCCC4)c2ccccc21 | -15% | 4% | 10µM* | 13µM* | 13 | 4%
CN(/N=C/c1cc(Cl)cc(Cl)c1O)C(=S)NC(C)(C)C | ? | -55% | 16µM* | ? | 0 | 0%
O=C(CCCN1C(=O)NC2(CCCC2)C1=O)Nc1ccc(Cl)c(S(=O)(=O)N2CCOCC2)c1 | 7% | 1% | 1% | 8% | 16 | 0%
COc1ccc2nc(SCC(=O)Nc3ccccc3OC)[nH]c2c1 | -11% | 24% | ? | -2% | -24 | 11%
C[C@@H](CN1CCC(Cc2ccccc2)CC1)[C@@H](O)c1ccc(O)cc1 | 3% | -1% | 7.3µM*! | 23µM* | -21 | 10%[56.1 µM]
Cc1nnc(NC(=O)CSc2ccc(-c3ccco3)nn2)s1 | 2% | 8% | -19% | -30% | 11 | 45µM*
Cc1ccc(NC(=O)CN2C(=O)COc3ccc(S(=O)(=O)N4CCCCC4)cc32)cc1N(C)C | ? | -10% | 21µM* | 23µM* | nt | -3%
CCOc1ccc(NC(=S)N(Cc2ccc(N(C)C)cc2)Cc2ccco2)cc1 | -44% | -19% | 16µM* | ? | -19 | 10%
CCc1nnc(SCc2cccc(Cl)c2)c2cc3sccc3n12 | nt | -42% | ? | ? | nt | -5%
CC(C)(C)c1cc(C(=O)Nc2ccc(F)cc2)n(Cc2ccc(F)cc2)n1 | ? | -54% | 21µM* | ? | ? | 1%
CC(=O)c1c(C)oc2ccc(N(C(C)=O)S(=O)(=O)c3cccc4cccnc34)cc12 | -5% | 10% | 4.1µM* | 2.1µM* | -21 | 8%
Cc1cccc(Cn2c(CNS(=O)(=O)c3ccc4c(c3)CCCC4)nc3cccnc32)c1 | ? | -34% | 16µM* | ? | nt | -1%
COc1cccc(C(C)(O)c2nc(-c3ccc4c(c3)OCO4)cs2)c1 (configuration not stated) | -2% | -17% | 21µM* | 15µM* | 0 | nt
Cc1cc(OCC(O)CN2CCN(c3ccccn3)CC2)cc(C)c1Cl (configuration not stated) | -13% | 0% | ? | ? | -69* | nt
